# Measured values: PubChem BioAssay (Tox21)
# Results filed as inconclusive are left out. Unmarked numbers belong to inactive results. Activity calls are given as the source filed them. The call rests on the fitted dose curve; in most records, active means well fitted cell-killing curve with a large enough effect in the repeat runs; inconclusive means weak or mixed curves, or effect the other way; inactive means no such curve, though single readings can be large or run the other way.
# Assay: qHTS assay to identify small molecule agonists of the RXR signaling pathway - cell viability counter screen (AID 1159529); further: nearly all actives have a fitted effect of over 50% in size
# Conditions: RXR-alpha-bla HEK293T viability, CellTiter-Glo, 16 h; series mostly up to 76.8 µM
# Method in brief: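 CellTiter-Glo luminescence gave viability in the wells also read for beta-lactamase. Cells (RXR-alpha-UAS-bla HEK 293T, 2% charcoal-stripped FBS medium) had 5 hr plating, then 16 hr compound exposure at 37 C; tetraoctyl ammonium bromide served as positive control.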
# On the % scale 0 is the no-effect control and ±100 the full control effect.
Structure (SMILES),outcome,"activity change, negative = cytotoxicity"
CC(CC(=O)O)CC(C)(C)C (configuration not stated),inactive,
Nc1ccc(/C=C/c2ccc(N)cc2S(=O)(=O)O)c(S(=O)(=O)O)c1,,1.24% [at 0.29 µM]
COc1ccc(NS(=O)(=O)c2ccc(N)cc2)nn1,inactive,
CCCCCCCCCCCCC1CO1 (configuration not stated),inactive,
CC(C)C(=O)c1ccccc1,inactive,
CCCCCCCCCCC,inactive,
CC(Cl)COP(=O)(OCC(C)Cl)OCC(C)Cl (configuration not stated),inactive,
CN(C)CCOCCN(C)CCO,inactive,
CC(C)(CO)[C@@H](O)C(=O)NCCCO,inactive,
CC(=O)OC(C)c1ccccc1 (configuration not stated),inactive,
C=CCOCC(CO)(COCC=C)COCC=C,inactive,
Cc1ncc([N+](=O)[O-])n1CC(O)CCl (configuration not stated),inactive,
CCCCC(CC)COC(=O)c1ccccc1 (configuration not stated),inactive,
CCN(CCO)c1cccc(C)c1,inactive,
CN=C(NC#N)NCCSCc1csc(N=C(N)N)n1,inactive,
CC1CCC(C(C)(C)S)C(=O)C1 (configuration not stated),inactive,
O=CN1CCOCC1,inactive,
Cc1c(C(C)C)c(=O)n(-c2ccccc2)n1C,inactive,
CCCCCCCCCCCCCCCCCCN(C)C,inactive,

Structure (SMILES),outcome,"activity change, negative = cytotoxicity"
O=C(O)CCNC(=O)c1ccccc1,inactive,
COc1ccc(OC)c(NC(=O)CC(C)=O)c1,inactive,
CCN(CCC#N)c1ccccc1,inactive,
O=C(CN1CCN(Cc2ccc3c(c2)OCO3)CC1)N1c2ccccc2Sc2ccccc21,inactive,
O=C(O)c1ccccc1C(=O)Nc1ccc(S(=O)(=O)Nc2nccs2)cc1,inactive,
O=c1[nH]c(=O)c2ccccc2o1,inactive,
CCC1COC(=O)O1 (configuration not stated),inactive,
C=CCOc1cc(Cl)ccc1C(=O)NCCN(CC)CC,inactive,
Cc1cccc(NC(=S)N(C)C)c1,inactive,
O=C(COCCOCCOCC(=O)Nc1c(I)cc(I)c(C(=O)O)c1I)Nc1c(I)cc(I)c(C(=O)O)c1I,inactive,
C=CCOc1c(Br)cc(Br)cc1Br,inactive,
NC(=O)NC(=O)Cc1ccccc1,inactive,
FC(F)(F)/C(=N\OCC1OCCO1)c1ccc(Cl)cc1,inactive,
CCOc1ccc(NC(=O)OC(C)C)cc1OCC,inactive,
CC(=O)/C=C/c1ccco1,inactive,
CCC(=O)OCCC(C)CCC=C(C)C (configuration not stated),inactive,
CCCCCCCCC(=O)OCC,inactive,
CCCCCCCCCCCCCCCCI,,14.9% [at 15.8 µM]
